Here are results for ten compounds from PubChem BioAssay (Tox21).

A short description of assay [1]: qHTS assay to identify small molecule antagonists of the androgen receptor (AR) signaling pathway using the MDA cell line in the presence of 0.5 nM R1881 - cell viability counter screen (AID 1259242). Further: nearly all actives have a fitted effect of over 45% in size. Summed up: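 Counter screen for cytotoxicity run in the same wells as the AR antagonist reporter screen: MDA-kb2 cells were treated 16 hr with test compounds and 0.5 nM R1881, then live-cell protease activity was measured by fluorescence.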
Background: Quantitative high-throughput screening tests each substance at several concentrations.

A short description of assay [2]: qHTS assay to identify small molecule HDAC inhibitors (AID 1259364). Further: nearly all actives have a fitted effect of over 45% in size. Further: potency means the concentration at half of the fitted maximal effect. The method in brief:
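Luminescence from a cell-permeant luminogenic class I/II HDAC substrate reports endogenous deacetylase activity in intact HCT-116 cells treated with compounds for 2 h.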

Assay [3] can be described thus: qHTS assay to identify small molecule HDAC inhibitors - cell viability counter screen (AID 1259365). Further: series mostly up to about 92 µM; nearly all actives have a fitted effect of over 50% in size. Summed up:
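To flag cytotoxic hits, 1,500 wild-type HCT-116 cells per well, plated the day before, receive test compounds for 2hr at 37 C before CellTiter-Glo reagent and a luminescence read.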

Assay [4] in a line: qHTS assay to identify small molecule agonists of the sonic hedgehog signaling (Shh) pathway - cell viability counter screen (AID 1259366). Further: nearly all actives have a fitted effect of over 50% in size. Further: potency means the concentration at half of the fitted maximal effect. The method in brief: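 Fluorescence from CellTiter-Fluor reports live cells in this counter screen. NIH/3T3-derived Gli1-Luc reporter cells receive test compounds for 24hr at 37C; reagent goes in at 23hr.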
Assay [5] is described as follows: qHTS assay to identify small molecule antagonists of the sonic hedgehog signaling (Shh) pathway - cell viability counter screen (AID 1259367). Further: nearly all actives have a fitted effect of over 55% in size. Further: potency means the concentration at half of the fitted maximal effect. The method in brief:
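Using CellTiter-Fluor, viability of Gli1-Luc reporter 3T3 cells is read by fluorescence in the wells used for the Shh luciferase assay. Treatment lasts 23 hr with conditioned medium, then reagent 1 hr at 37C.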

Assay [6] is described as follows: qHTS assay to identify small molecule agonists of the sonic hedgehog signaling (Shh) pathway (AID 1259368; calls by dose curve;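 further: NIH/3T3-derived 3T3Gli1-Luc cells carrying a stable Gli1-driven firefly luciferase reporter; series mostly up to about 92 µM; nearly all actives have a fitted effect of over 15% in size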). Summed up: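 3T3Gli1-Luc (NIH/3T3 clone, stable Gli1-Luc); 4 hr pre-incubation, then cpd in DMSO 24 hr, 37 C/5% CO2; luciferase reagent 30 min RT; luminescence.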
Assay [7] in a line: qHTS assay to identify small molecule antagonists of the sonic hedgehog signaling (Shh) pathway (AID 1259369; calls by dose curve; further: nearly all actives have a fitted effect of over 45% in size; further: potency means the concentration at half of the fitted maximal effect). The method in brief:
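3T3Gli1-Luc, conditioned-medium-stimulated, 24hr cpd, 37C/5% CO2; Gli1-driven firefly Luc luminescence after 30min RT with luciferase reagent. Cells plated 4hr before cpd.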

Assay [8] concerns the target Estrogen receptor beta (Homo sapiens) (UniProt Q92731). In words: qHTS assay to identify small molecule agonists of the estrogen receptor beta (ER-beta) signaling pathway (AID 1259377; active means well fitted activation curve with a large enough effect in the signal ratio in the repeat runs, not every such curve was filed as active; the % refers to the signal ratio). The method in brief: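 Screening used GripTite ER-beta-UAS-bla cells held in 2% charcoal-stripped FBS medium. After overnight (16 hr) compound incubation at 37C, beta-lactamase activity was detected with a FRET substrate by fluorescence.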

Assay [9] shares this target. Kind of assay: qHTS assay to identify small molecule antagonists of the estrogen receptor beta (ER-beta) signaling pathway (AID 1259378; active means well fitted inhibition curve with a large enough effect in the signal ratio in the repeat runs, not every such curve was filed as active; the % refers to the signal ratio). Summed up: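 Antagonist mode: compounds added to beta-lactamase reporter HEK293T ER-beta-UAS cells stimulated with E2 (1nM final), 16 hr at 37C. LiveBLAzer B/G FRET substrate, 2 hours room temperature, fluorescence read-out.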
Assay [10] in a line: qHTS assay to identify small molecule agonists of the androgen receptor (AR) signaling pathway in the presence of an antagonist - cell viability counter screen (AID 1259379).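 Further: MDA-kb2 human breast cancer cells carrying an MMTV luciferase reporter; series mostly up to about 92 µM; nearly all actives have a fitted effect of over 25% in size.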 The method in brief: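 Cells: MDA-kb2 (MMTV-luc, AR and GR elements), 3,000/well, 5 hr settle. Added: nilutamide 3.0uM final, then compounds (15 conc.). Incubation: 16 hr, 37C, no CO2. Read-out: CellTiter-Fluor, 1 hr, fluorescence.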

Assay [11] is described as follows: qHTS assay to identify small molecule agonists of the estrogen receptor beta (ER-beta) signaling pathway - cell viability counter screen (AID 1259380). Further: nearly all actives have a fitted effect of over 30% in size. Summed up: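 HEK293T ER-beta-UAS-bla; 2% CS-FBS; 6 hr pre-plate, 16 hr cpd at 37C/5% CO2; LiveBLAzer read first, then CellTiter-Glo 30 min RT, luminescence.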
A short description of assay [12]: qHTS assay to identify small molecule antagonists of the estrogen receptor beta (ER-beta) signaling pathway - cell viability counter screen (AID 1259382).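 Further: HEK293T cells carrying ER-beta-UAS-bla reporter stimulated with estradiol; series mostly up to about 92 µM; nearly all actives have a fitted effect of over 55% in size.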 Summed up:
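Cells: ER-beta-UAS-bla HEK293T, 2,000/well, 2% CS-FBS, 6 hr settle. Cpd + E2 (1nM final), 16 hr, 37C/5% CO2. Bla FRET substrate 2 hr RT, then CellTiter-Glo 30 min RT, luminescence.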

The nature of assay [13]: qHTS assay to identify small molecule agonists of the estrogen receptor alpha (ER-alpha) signaling pathway in the presence of an antagonist - cell viability counter screen (AID 1259386).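 Further: series mostly up to about 92 µM; cells exposed to compounds for 22 h at 37 °C before the viability read; nearly all actives have a fitted effect of over 30% in size.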 Summed up: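 VM7Luc4E2, stripped-serum pre-culture 5 d; 24hr plating; +ICI-182,780 10.0nM final; cpds 15 conc, 22hr, 37C/5% CO2; CellTiter-Fluor added at 21hr, fluorescence 1hr later.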

Assay [14] in a line: qHTS assay to identify small molecule phospholipidosis (PLD) inducers (AID 1259344; active means well fitted curve in the direction sought with a large enough effect; an effect the other way counts as inactive or inconclusive). Summed up:
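Fluorescent phospholipid staining (LipidTOX Red) measured by automated microscopy in fixed HepG2 cells after 24 h treatment; nuclei counterstained with Hoechst 33342; amiodarone as reference inducer.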

Assay [15] in a line: qHTS assay to identify small molecule agonists or antagonists of the thyroid stimulating hormone receptor (TSHR) signaling pathway - wild type cell line counter screen (AID 1259384; calls by dose curve). Summed up: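 Counter screen in untransfected Hek293: compounds (15-point titration, triplicate) plus phosphodiesterase inhibitor Ro20-1724 added after 18 h plating; 30 min RT. Intracellular cAMP via competitive d2/cryptate immunoassay, 1 h incubation.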

In assay [16] the target is Thyrotropin receptor (Homo sapiens) (UniProt P16473). In words: qHTS assay to identify small molecule antagonists of the thyroid stimulating hormone receptor (TSHR) signaling pathway (AID 1259385; calls by dose curve; further: nearly all actives have a fitted effect of over 20% in size). Summed up:
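Antagonist mode: compound-treated TSHR-expressing HEK293 cells were stimulated with 1.5 ng/mL TSH (final) in presence of Ro20-1724 for 30 min at RT. HTRF cAMP detection after 1 h; each compound tested at 15 concentrations, triplicate.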

The target of assay [17] is Estrogen receptor (Homo sapiens) (UniProt P03372). Kind of assay: qHTS assay to identify small molecule agonists of the estrogen receptor alpha (ER-alpha) signaling pathway in the presence of an antagonist (AID 1259383; calls by dose curve; further: top concentration of the series differs between compounds; nearly all actives have a fitted effect of over 15% in size). Summed up: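 VM7Luc4E2, endog. ER-alpha + 4×ERE-luc; charcoal-stripped FBS, phenol red-free, 5 d; 24hr plating; +10.0nM ICI-182,780 (final); cpds 15 conc, 22hr, 37C/5% CO2; ONE-Glo luminescence.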
Sequence of Estrogen receptor (Homo sapiens) (P03372 whole entry, looked up): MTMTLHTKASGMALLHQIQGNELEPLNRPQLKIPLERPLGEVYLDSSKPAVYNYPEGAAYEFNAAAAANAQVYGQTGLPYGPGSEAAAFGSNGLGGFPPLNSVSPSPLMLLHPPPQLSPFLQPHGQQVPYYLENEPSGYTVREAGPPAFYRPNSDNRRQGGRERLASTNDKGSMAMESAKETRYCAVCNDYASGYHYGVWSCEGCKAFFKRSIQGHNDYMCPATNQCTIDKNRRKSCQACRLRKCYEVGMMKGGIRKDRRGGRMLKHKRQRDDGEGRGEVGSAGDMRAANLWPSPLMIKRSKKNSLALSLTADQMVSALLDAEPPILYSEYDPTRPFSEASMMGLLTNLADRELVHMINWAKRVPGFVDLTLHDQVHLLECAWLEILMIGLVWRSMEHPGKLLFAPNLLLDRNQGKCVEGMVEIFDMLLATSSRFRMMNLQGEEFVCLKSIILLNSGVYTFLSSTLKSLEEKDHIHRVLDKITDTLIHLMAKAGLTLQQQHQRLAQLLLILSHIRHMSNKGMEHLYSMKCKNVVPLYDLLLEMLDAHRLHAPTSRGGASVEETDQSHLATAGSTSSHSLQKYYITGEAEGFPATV

Values without a mark were called inactive. Records with an inconclusive call do not appear. Active and inactive are the calls of the source. Unless noted, the call rests on the fitted dose curve; in most records, active means well fitted curve in the direction sought with a large enough effect in the repeat runs; inconclusive means weak or mixed curves; inactive means no such curve, though single readings can be large; an effect the other way counts as inactive or inconclusive.

Sequence of Estrogen receptor beta (Homo sapiens) (Q92731 whole entry, looked up): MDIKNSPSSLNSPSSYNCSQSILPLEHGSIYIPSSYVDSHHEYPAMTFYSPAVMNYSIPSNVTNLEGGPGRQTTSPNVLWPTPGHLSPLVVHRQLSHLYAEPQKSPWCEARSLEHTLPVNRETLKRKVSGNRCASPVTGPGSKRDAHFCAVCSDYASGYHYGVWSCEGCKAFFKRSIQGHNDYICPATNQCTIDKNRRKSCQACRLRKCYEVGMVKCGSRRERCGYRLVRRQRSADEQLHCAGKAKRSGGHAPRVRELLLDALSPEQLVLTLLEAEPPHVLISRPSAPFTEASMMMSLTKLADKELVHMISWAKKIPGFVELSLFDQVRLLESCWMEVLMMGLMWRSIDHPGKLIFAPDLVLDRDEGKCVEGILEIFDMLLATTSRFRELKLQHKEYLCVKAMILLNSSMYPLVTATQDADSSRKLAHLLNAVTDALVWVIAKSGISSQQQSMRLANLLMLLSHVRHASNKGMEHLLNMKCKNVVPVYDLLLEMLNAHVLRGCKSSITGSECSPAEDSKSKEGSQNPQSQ
Sequence of Thyrotropin receptor (Homo sapiens) (P16473 whole entry, looked up): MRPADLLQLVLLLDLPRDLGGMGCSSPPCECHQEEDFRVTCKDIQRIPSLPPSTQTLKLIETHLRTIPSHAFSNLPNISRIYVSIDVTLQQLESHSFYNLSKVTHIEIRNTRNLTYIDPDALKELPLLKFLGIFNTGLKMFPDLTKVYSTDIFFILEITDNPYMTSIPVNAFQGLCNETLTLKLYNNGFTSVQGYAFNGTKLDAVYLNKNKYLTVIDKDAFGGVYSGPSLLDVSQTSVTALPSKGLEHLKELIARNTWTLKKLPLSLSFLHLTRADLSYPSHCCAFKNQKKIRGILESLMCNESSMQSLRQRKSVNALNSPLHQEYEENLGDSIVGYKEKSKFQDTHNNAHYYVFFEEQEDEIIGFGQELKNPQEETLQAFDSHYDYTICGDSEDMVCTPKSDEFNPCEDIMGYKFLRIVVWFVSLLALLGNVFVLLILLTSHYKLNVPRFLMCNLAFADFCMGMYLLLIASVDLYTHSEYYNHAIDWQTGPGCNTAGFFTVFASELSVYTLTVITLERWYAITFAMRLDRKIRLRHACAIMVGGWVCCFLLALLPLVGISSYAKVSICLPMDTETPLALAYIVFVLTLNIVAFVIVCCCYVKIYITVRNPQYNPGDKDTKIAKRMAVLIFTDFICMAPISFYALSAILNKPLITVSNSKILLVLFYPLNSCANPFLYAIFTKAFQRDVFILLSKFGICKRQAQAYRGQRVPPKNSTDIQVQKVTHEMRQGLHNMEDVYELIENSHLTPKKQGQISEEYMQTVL

Consider `Cc1ccc(C=O)s1`, for which the result in assay [1], in assay [3], in assay [8] and in assay [12] was inactive. Besides, the Potency result in assay [2], in [4], in assay [5], in assay [6], in [9] and in assay [10] was “inactive” in each case. In addition, the Potency entry in [11] and in assay [13] was “inactive” throughout. In addition, the Potency in assay [7] was 48.6 µM (active).
Turning to `C=O`, the outcome in assay [1], in assay [14], in assay [8], in assay [12] and in assay [15] was inactive. In addition, the Potency result in assay [2], in assay [4], in assay [5], in assay [6], in assay [7] and in assay [10] was “inactive” throughout. For the same compound, the Potency entry in assay [11], in assay [16] and in assay [13] was “inactive” each time.
As for `CC(C)O`, the outcome in [1], in [14], in [3], in assay [12] and in assay [15] was inactive. The Potency result in assay [2], in assay [6], in [10], in assay [11], in assay [17] and in assay [16] was “inactive” throughout. Further, the Potency result in assay [13] is “inactive”. In addition, in assay [7], the Potency was 29.3 µM (active).
As for `O=[N+]([O-])c1nccn1CO[C@@H](CO)[C@H](O)CO`, the result in assay [1], in [14], in assay [8], in assay [12] and in [15] was inactive. Also, the Potency entry in [2], in [4], in assay [5], in assay [6], in assay [7] and in assay [10] was “inactive” each time. In addition, the Potency entry in assay [11] and in assay [13] was “inactive” throughout.
In the case of `CCN(O)CC`, the result in [1], in assay [3] and in assay [12] was inactive. In addition, the Potency in assay [2] is 26.7 µM (active); in assay [4], 30 µM (active); in assay [5], 21.2 µM (active); in assay [7], 11.9 µM (active). The Potency result in [6], in assay [10], in assay [11] and in assay [13] was “inactive” throughout.
As for `C1CSCCS1`, the result in assay [1], in assay [3] and in assay [12] was inactive. For the same compound, the Potency result in [2], in [4], in assay [5], in [6], in assay [7] and in [10] was “inactive” in each case. Besides, the Potency entry in assay [11], in assay [16] and in assay [13] was “inactive” in each case.
On to `CC(C)OC(C)C`, for which the result in [1], in assay [3], in assay [12] and in assay [15] was inactive. Further, the Potency result in [2], in [4], in [5], in assay [6], in assay [7] and in assay [10] was “inactive” in each case. The Potency entry in [11], in assay [17], in assay [16] and in assay [13] was “inactive” in each case.
For `CCN(CC)CCOc1ccc(Cc2ccccc2)cc1`, the result in [1], in assay [14], in assay [12] and in [15] was inactive. For the same compound, the Potency result in assay [2], in assay [4], in assay [5], in assay [6], in [10] and in assay [17] was “inactive” each time. In assay [13], the Potency result is “inactive”.
For `CC(=O)Nc1ccc(C)c(Cl)c1`, the outcome in [1], in assay [3], in assay [12] and in assay [15] was inactive. Moreover, the Potency result in assay [2], in assay [4], in [5], in assay [6], in [7] and in [10] was “inactive” in each case. Also, the Potency entry in [11] and in [13] was “inactive” each time.
As to `CC(C)C(=O)OC/C=C/c1ccccc1`, the outcome in assay [1], in [3], in [8], in assay [12] and in assay [15] was inactive. The Potency entry in [2], in assay [4], in assay [5], in [6], in assay [7] and in assay [9] was “inactive” each time. Besides, the Potency result in assay [10], in [17], in assay [16] and in [13] was “inactive” throughout.
